In PubChem BioAssay AID488899 (Broad Institute, 2010) one finds inhibition data, which are given here for 91 compounds.

Out of some 330,000 compounds screened, about 2,800 (0.85%) were called active. The full list was thinned out, with actives kept by preference. A number with no mark means an inactive call.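 Rule for the calls: active = mean inhibition across replicates of 60% or more, whatever share of single replicates reaches that level; inconclusive = some that reach 60%, reason not given; inactive = mean inhibition across replicates below 60%.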

The nature of the experiment: inhibitors of MITF-dependent TRPM1 promoter reporter, primary screen, cell-based, SK-MEL-5, single point, luciferase (AID 488899). As to conditions: SK-MEL-5 TRPM1 promoter luciferase, 24 h; at 12.5 µM; active compounds read high.
`COc1cc(CCC(=O)N2CCN(c3ccccc3Cl)CC2)cc(OC)c1OC`: the inhibition was 7.49%.

On to `O=C(c1ccc2c(c1)N(Cc1ccc(F)cc1)C(=O)c1ccccc1S2(=O)=O)N1CCN(c2ccccn2)CC1`, for which the inhibition was 7.75%.

For `O=C(c1cc(COc2ccc(F)cc2F)on1)N1CCOCC1`, the inhibition was -44.5%.

`CCOC(=O)N1CCN(C(=O)C2CCCN(c3ncnc4c3sc3cccc(F)c34)C2)CC1` (stereo unspecified): the inhibition is 28.8%.

`CC1CCCCC1NC(=O)COC(=O)Cc1ccc(Cl)cc1` (stereo unspecified): the inhibition is 6.02%.

`Oc1ccccc1CN1CCN(C(c2ccccc2)c2ccccc2)CC1`: the inhibition was 5.95%.

As to `Cn1c2ccccc2c2c(C(=O)N3CCN(c4ccc(F)cc4)CC3)cn(C3CCCC3)c(=O)c21`, the inhibition was -8.48%.

With `Cc1c(NC(=O)Nc2ccccc2Cl)sc(=S)n1C`, the inhibition was -9.97%.

As to `Cc1cc(C(=O)CCl)c(C)n1CC1COc2ccccc2O1` (stereo unspecified), the inhibition is 51.2%.

In the case of `CC(C)=CCc1ccc(O)c(=O)cc1C(C)C`, the inhibition is 71.6% (active).

Consider `O=C(NNC(=O)C1CCCC1)c1ccc(F)cc1`, for which the inhibition was 3.41%.

Regarding `CC(C)(C)c1ccc(Oc2ccc(N)cc2)cc1`, the inhibition was 91.7% (active).

On to `CC1(C)N=C(N)NC(Nc2ccc(Cl)cc2)=N1`, for which the inhibition was 4.8%.

For `CC1(C)CC(N2CCN(C(c3ccccc3)c3ccccc3)CC2)=CC(=[N+]2CCCCC2)C1`, the inhibition is 94% (active).

Regarding `O=C1CC(c2ccccc2)C(c2ccccc2)=NN1` (stereo unspecified), the inhibition was 5.8%.

On to `Cc1ccc(CNC(=O)c2ccc(CS(=O)Cc3cccc(Cl)c3)o2)cc1` (stereo unspecified), for which the inhibition is 2.54%.

For the compound `Nc1nc(SCC(=O)N2CCN(S(=O)(=O)c3ccc(Cl)cc3)CC2)n[nH]1`, the inhibition was -2.96%.

Consider `COc1ccc(/C=N/Nc2ccccc2C(=O)O)cc1`, for which the inhibition is -4.16%.

For `COc1ccc(S(=O)(=O)N2CCC(C(=O)N3CCc4ccccc4C3)CC2)cc1OC`, the inhibition is 1.79%.

`Cc1ccc(C(=O)Nc2ccc(NC(=O)c3cccs3)cc2)c(C)c1`: the inhibition was -4.59%.

For `O=C1CC(N2CCN(C(c3ccccc3)c3ccccc3)CC2)C(=O)N1` (stereo unspecified), the inhibition is -6.57%.

As to `COc1ccc(C(=O)NC2CC(C)(C)NC(C)(C)C2)cc1OC`, the inhibition was 1.95%.

Turning to `CC1CCCN(CC(O)COCc2ccccc2)C1` (stereo unspecified), the inhibition is -13.7%.

In the case of `Cc1ccc(S(=O)(=O)CC(=O)Nc2nnc(C)s2)cc1`, the inhibition was 7.41%.

Regarding `O=C1c2ccccc2C(=O)N1CC1c2ccccc2CCN1S(=O)(=O)c1ccccc1` (stereo unspecified), the inhibition was -6.02%.

For `CCN(CC)S(=O)(=O)c1ccc(NC(=O)c2cnc(C)cn2)cc1`, the inhibition was 10.2%.

Consider `O=c1oc2ccccc2c(=O)c2ccccc12`, for which the inhibition was -0.811%.

Consider `Oc1c(CN2CCCC2)cc(COCc2ccccc2)c2cccnc12`, for which the inhibition is 73.5% (active).

As for `CCc1nn(-c2cc(Oc3cccc4ccccc34)nc(-c3ccccc3)n2)c(N)c1C#N`, the inhibition is 86.1% (active).

In the case of `NC(=O)C1(N2CCCC2)CCN(Cc2ccccc2)CC1`, the inhibition was -3.66%.

For `N#CC1=C(N)Oc2cc(N)ccc2C1c1ccccc1` (stereo unspecified), the inhibition is 23.5%.

On to `O=C(NNC(=O)c1ccc(-n2cncn2)c([N+](=O)[O-])c1)c1ccccc1`, for which the inhibition was -1.1%.

As for `Cc1ccc(NC(=S)NC(NC(=O)Cc2cccc3ccccc23)C(Cl)(Cl)Cl)cc1` (stereo unspecified), the inhibition was 36%.

`Cc1cccc(NC(=O)c2nnn(-c3cccc(C(F)(F)F)c3)c2N)c1`: the inhibition was -39.6%.

Consider `CC(C)(C)c1nnc2sc(SCC(O)=C(C#N)c3nc4ccccc4[nH]3)nn2c1=O`, for which the inhibition was -7.27%.

On to `Cc1ccc(S(=O)(=O)NCc2ccc(C(=O)NC3CCC(C)CC3)cc2)cc1` (stereo unspecified), for which the inhibition was -5.23%.

With `COc1cc(NC(=O)c2[nH]cnc2C(N)=O)cc(C(=O)Nc2cccc(C(F)(F)F)c2)c1`, the inhibition is 89.9% (active).

Regarding `CC(=O)c1ccc(S(=O)(=O)N2CCN(C(=O)/C=C/c3ccc4ccccc4n3)CC2)cc1`, the inhibition was 72.5% (active).

As to `C=CCn1c(=S)[nH]c2scc(-c3ccco3)c2c1=O`, the inhibition is 1.55%.

Take `COc1ccc(N2C(=O)C(CC(=O)Nc3ccccc3)N(Cc3ccc(OC)c(OC)c3)C2=O)cc1` (stereo unspecified): the inhibition was -7.22%.

With `Cc1ccc(NC(=O)/C(=C/c2ccc([N+](=O)[O-])cc2)NC(=O)c2ccccc2)cc1`, the inhibition is 8.59%.

In the case of `Cc1ccc(S(=O)(=O)N2CCN(C(=O)c3cc(S(=O)(=O)N4CCOCC4)ccc3F)CC2)cc1`, the inhibition was 3.63%.

As for `COC(=O)Cc1nc2c(N)nc(N)nc2[nH]c1=O`, the inhibition is 3.9%.

Take `O=C(CN1C(=O)c2ccccc2S1(=O)=O)N1CCc2ccccc21`: the inhibition was 74.1% (active).

For the compound `COc1ccc(CCN2C(=O)CC(N3CCC(C(N)=O)CC3)C2=O)cc1OC` (stereo unspecified), the inhibition was 18.7%.

For `O=C(COC(=O)c1ccc([N+](=O)[O-])cc1Cl)NC(=O)c1ccccc1`, the inhibition is -3.45%.

For the compound `CCN(CC)S(=O)(=O)c1ccc(N2CCCC2)c(NC(=O)c2ccc([N+](=O)[O-])o2)c1`, the inhibition is 88.5% (active).

For the compound `O=C(NCC1(N2CCCCC2)CCCCC1)c1cccc(S(=O)(=O)Nc2ccccc2Cl)c1`, the inhibition was -26.7%.

For `CC(C)(C)OC(=O)C[C@H]1C/C=C\C[C@@H](CC(=O)N[C@H](CO)Cc2ccccc2)C(=O)NC[C@@H](c2ccccc2)OC1=O`, the inhibition is 4.03%.

Regarding `CSc1nc(-c2ccccc2)nc(C(Cl)Cl)n1`, the inhibition was 87.8% (active).

On to `O=C(NNC(=S)NCCCN1CCOCC1)c1ccncc1`, for which the inhibition was -1.68%.

Take `CC1CCN(C(=O)c2cccc(S(=O)(=O)N3CCCc4ccccc43)c2)CC1`: the inhibition is 7.39%.

For `CCCCNC(=O)C(C)N(CCN(C)C)C(=O)CCCN1C(=O)NC(c2ccc(Cl)cc2)C(C(=O)OCc2ccccc2)=C1C` (stereo unspecified), the inhibition was 91.1% (active).

On to `CC(C)(C)n1nc2c(c1NC(=O)c1ccc(S(=O)(=O)N3CCCC3)cc1)CS(=O)C2` (stereo unspecified), for which the inhibition was -11.4%.

Consider `Cc1cc2oc3ccc(NCCC4CCCN4C)cc3c(=O)c2cc1C` (stereo unspecified), for which the inhibition is 82.2% (active).

For `COc1ccc2nc(N3C(=O)C(O)=C(C(=O)c4ccco4)C3c3ccco3)sc2c1` (stereo unspecified), the inhibition was 10.6%.

Take `COc1ccc(NC(=O)COC(=O)c2ccncc2)c(OC)c1`: the inhibition was -6.34%.

As to `COc1ccc(NC(=O)/C(Cl)=C(/Cl)S(=O)Cc2ccc(C)cc2)cn1` (stereo unspecified), the inhibition is 113% (active).

As to `O=C1NC(c2ccc(-c3ccccc3[N+](=O)[O-])o2)C(C(=O)c2ccc(Cl)cc2)C(O)(C(F)(F)F)N1` (stereo unspecified), the inhibition is 12.2%.

As to `Cc1cc(C)nc(SCC(=O)N(C)C)n1`, the inhibition was 2.39%.

Consider `CCN(CC)CCNS(=O)(=O)c1ccc(/C=C/C(=O)O)cc1`, for which the inhibition was 14.7%.

As for `CCOC(=O)C1(Cc2ccccc2C)CCCN(S(C)(=O)=O)C1` (stereo unspecified), the inhibition was 0.048%.

For the compound `CCCSC(=S)NC1CCS(=O)(=O)C1` (stereo unspecified), the inhibition was 17%.

`COc1ccc(/C=C2\SC(=S)N(CCCC(=O)NC3CCCC3)C2=O)cc1OC`: the inhibition was 37.5%.

As to `Cc1cccc(NC(=O)c2nc(S(=O)(=O)Cc3ccccc3)ncc2Cl)c1`, the inhibition was 70.8% (active).

As to `COc1ccccc1N1CCN(/N=C\C(Br)=C\c2ccccc2)CC1`, the inhibition was -56.4%.

`CC(C)(C)CC(C)(C)NCC(O)COCCOc1ccc(Br)cc1` (stereo unspecified): the inhibition is 85.9% (active).

For the compound `CCN(CC)S(=O)(=O)c1ccc(N2CCOCC2)c(NC(=O)c2ccc(=O)n(C)n2)c1`, the inhibition was 2.54%.

On to `COc1ccc(-c2cc(=O)oc3cc(OC(C)C(=O)Nc4ccc(CN5CCOCC5)cc4)ccc23)cc1` (stereo unspecified), for which the inhibition was -4.64%.

Take `O=C(CC1Sc2ccccc2NC1=O)NNc1ccc(Cl)c(Cl)c1` (stereo unspecified): the inhibition was -0.562%.

As for `CCOC(=O)/C(=N\Nc1ccccc1[N+](=O)[O-])c1csc(Nc2ccccc2)n1`, the inhibition is -14.3%.

Take `CCOC(=O)c1c(C)[nH]c2c1-c1ccccc1C(=O)C2=O`: the inhibition was 106% (active).

`Cc1ccc(S(=O)(=O)N(Cc2cccc([N+](=O)[O-])c2)C(=O)N2CCN(C)CC2)cc1`: the inhibition was 4.92%.

With `C=C(C)C(=O)Nc1cccc(C2=NOC3(C2)C[C@H](C(N)=O)N(C(=O)C(c2ccccc2)c2ccccc2)C3)c1` (stereo partly specified), the inhibition is 0.48%.

Consider `CN(c1ccc2nc3ccccc3c(=O)n2n1)C1CCCCC1`, for which the inhibition is 84.7% (active).

For `CCOc1ccc(N/C=C/C(=O)c2cc(OC)c(OC)c(OC)c2)cc1`, the inhibition is 4.18%.

In the case of `C[C@@H](NC(=O)c1nc[nH]c1C(=O)N1CCN(C(=O)OC(C)(C)C)CC1)c1ccccc1`, the inhibition was -1.66%.

`COc1ccc2[nH]c3c(c2c1)CCN1C(=O)C(CC(=O)NCCCN(C)C)C[C@H](C(=O)N2CCOCC2)[C@@]31CCC1CCCC1` (stereo partly specified): the inhibition was -12.1%.

As to `O=C(NC1=CC(=O)c2ccccc2C1=O)c1ccccc1`, the inhibition is 94.4% (active).

Consider `CCOC(=O)c1ccccc1OC(=O)Oc1ccccc1C(=O)OCC`, for which the inhibition is 24%.

In the case of `CCOc1ncccc1C(=O)OCC(=O)c1c[nH]c2ccccc12`, the inhibition was 1.75%.

Regarding `O=C1/C(=C\c2ccc([N+](=O)[O-])cc2)CS(=O)(=O)C/C1=C/c1ccc([N+](=O)[O-])cc1`, the inhibition is 106% (active).

Take `Cc1ccc(S(=O)(=O)C2C(=O)NC3(C)CC2c2ccccc2O3)cc1` (stereo unspecified): the inhibition was 4.13%.

With `CCc1cc(-c2nnc(SCC(=O)NC3CC3)n2C)cs1`, the inhibition was -9%.

`COc1ccc(OC)c(-c2c(=O)n(OCc3ccccc3Br)c3ccccc3[n+]2[O-])c1`: the inhibition is 15.9%.

`CC(C)Nc1nnc(SC(C)C(=O)N(C)C2CCCCC2)s1` (stereo unspecified): the inhibition is 3.93%.

In the case of `O=C(COC(=O)CSc1nnc(-c2ccc(Cl)cc2)o1)Nc1cc(Cl)cc(Cl)c1`, the inhibition is -3.64%.

As for `CN(C)/C=C(\C#N)C(=O)c1cccnc1Oc1ccc(F)cc1F`, the inhibition was -3.39%.

Turning to `Cc1ccc(/C=N/NC(=O)C2=NNC(c3ccccc3)(c3ccccc3)C2)c(O)c1`, the inhibition is 76.5% (active).

Regarding `CCCN(CCC)S(=O)(=O)c1cc2c(cc1Br)CCN2C(=O)CC`, the inhibition is 0.177%.

For the compound `C/C(=N\NC(=O)c1ccoc1C)c1ccccc1O`, the inhibition is -21.6%.

The term inhibition denotes the relative decrease from the control value, in per cent.
